Only a selection was taken, and the strongest signals are over-represented in it overall.
Columns and labels:
Test in all cases: glycan array binding signal (z-score within array); higher = stronger binding
[1] = tested on: Man(a1-2)Man(a1-3)Man; conditions: glycan notation: IUPAC condensed, linker removed
Method in brief: (§1)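 Arrays were curated from the Consortium for Functional Glycomics database, 3228 in total, and kept only where the protein sequence was available. Binding is expressed as a within-array Z-score. This score was averaged across arrays of the same protein sequence at different concentrations or buffers and across linkers, and negative values can be read as non-binding.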

[2] = tested on: Man(a1-2)Man(a1-3)[Man(a1-2)Man(a1-6)]Man; conditions: glycan notation: IUPAC condensed, linker removed
Method in brief: as §1

[3] = tested on: Man(a1-3)[Man(a1-6)]Man(a1-6)[Man(a1-3)]Man; conditions: glycan notation: IUPAC condensed, linker removed
Method in brief: as §1

[4] = tested on: Man(a1-3)[Man(a1-6)]Man(b1-4)GlcNAc(b1-4)[Fuc(a1-6)]GlcNAc; conditions: glycan notation: IUPAC condensed, linker removed
Method in brief: as §1

[5] = tested on: Kdn(a2-6)Gal(b1-4)GlcNAc; conditions: glycan notation: IUPAC condensed, linker removed
Method in brief: as §1

[6] = tested on: Man(a1-3)[Man(a1-6)]Man(a1-6)[Man(a1-3)]Man(b1-4)GlcNAc(b1-4)GlcNAc; conditions: glycan notation: IUPAC condensed, linker removed
Method in brief: as §1

[7] = tested on: Man(a1-2)Man(a1-2)Man(a1-3)[Man(a1-2)Man(a1-6)[Man(a1-3)]Man(a1-6)]Man(b1-4)GlcNAc(b1-4)GlcNAc; conditions: glycan notation: IUPAC condensed, linker removed; mutation: D138V, E140I
Method in brief: as §1

[8] = tested on: Man(a1-3)[Man(a1-6)]Man; conditions: glycan notation: IUPAC condensed, linker removed
Method in brief: as §1

[9] = tested on: Kdn(a2-3)Gal(b1-4)GlcNAc; conditions: glycan notation: IUPAC condensed, linker removed
Method in brief: as §1

[10] = tested on: Man(a1-2)Man(a1-2)Man(a1-3)Man; conditions: glycan notation: IUPAC condensed, linker removed
Method in brief: as §1

[11] = tested on: Man(a1-2)Man(a1-6)[Man(a1-3)]Man(a1-6)[Man(a1-2)Man(a1-2)Man(a1-3)]Man; conditions: glycan notation: IUPAC condensed, linker removed
Method in brief: as §1

[12] = tested on: Man(a1-2)Man(a1-3)[Man(a1-2)Man(a1-6)]Man(a1-6)[Man(a1-3)[Man(a1-6)]Man(a1-6)]Man(b1-4)GlcNAc(b1-4)GlcNAc; conditions: glycan notation: IUPAC condensed, linker removed
Method in brief: as §1

[13] = tested on: Man(a1-2)Man(a1-2)Man(a1-3)[Man(a1-2)Man(a1-3)[Man(a1-2)Man(a1-6)]Man(a1-6)]Man(b1-4)GlcNAc(b1-4)GlcNAc; conditions: glycan notation: IUPAC condensed, linker removed
Method in brief: as §1

[14] = tested on: Kdn(a2-3)Gal(b1-4)[Fuc(a1-3)]GlcNAc; conditions: glycan notation: IUPAC condensed, linker removed
Method in brief: as §1

[15] = tested on: Man(a1-2)Man(a1-2)Man(a1-6)[Man(a1-3)]Man; conditions: glycan notation: IUPAC condensed, linker removed
Method in brief: as §1

[16] = tested on: Man(a1-2)Man(a1-3)[Man(a1-2)Man(a1-6)]Man(a1-6)[Man(a1-2)Man(a1-2)Man(a1-3)]Man(b1-4)GlcNAc(b1-4)GlcNAc; conditions: glycan notation: IUPAC condensed, linker removed
Method in brief: as §1

[17] = tested on: Man(a1-2)Man(a1-3)[Man(a1-2)Man(a1-6)]Man(a1-6)[Man(a1-2)Man(a1-2)Man(a1-3)]Man; conditions: glycan notation: IUPAC condensed, linker removed
Method in brief: as §1

[18] = tested on: Man(a1-2)Man(a1-3)[Man(a1-6)]Man(a1-6)[Man(a1-2)Man(a1-3)]Man(b1-4)GlcNAc(b1-4)GlcNAc; conditions: glycan notation: IUPAC condensed, linker removed
Method in brief: as §1

[19] = tested on: Man(a1-2)Man(a1-6)[Man(a1-3)]Man(a1-6)[Man(a1-2)Man(a1-2)Man(a1-3)]Man(b1-4)GlcNAc(b1-4)GlcNAc; conditions: glycan notation: IUPAC condensed, linker removed
Method in brief: as §1

[20] = tested on: Man(a1-3)[Man(a1-6)]Man(a1-6)[Man(a1-2)Man(a1-3)]Man(b1-4)GlcNAc(b1-4)GlcNAc; conditions: glycan notation: IUPAC condensed, linker removed
Method in brief: as §1

Sequence of C3b (Homo sapiens), P01024 (P01024 23-667): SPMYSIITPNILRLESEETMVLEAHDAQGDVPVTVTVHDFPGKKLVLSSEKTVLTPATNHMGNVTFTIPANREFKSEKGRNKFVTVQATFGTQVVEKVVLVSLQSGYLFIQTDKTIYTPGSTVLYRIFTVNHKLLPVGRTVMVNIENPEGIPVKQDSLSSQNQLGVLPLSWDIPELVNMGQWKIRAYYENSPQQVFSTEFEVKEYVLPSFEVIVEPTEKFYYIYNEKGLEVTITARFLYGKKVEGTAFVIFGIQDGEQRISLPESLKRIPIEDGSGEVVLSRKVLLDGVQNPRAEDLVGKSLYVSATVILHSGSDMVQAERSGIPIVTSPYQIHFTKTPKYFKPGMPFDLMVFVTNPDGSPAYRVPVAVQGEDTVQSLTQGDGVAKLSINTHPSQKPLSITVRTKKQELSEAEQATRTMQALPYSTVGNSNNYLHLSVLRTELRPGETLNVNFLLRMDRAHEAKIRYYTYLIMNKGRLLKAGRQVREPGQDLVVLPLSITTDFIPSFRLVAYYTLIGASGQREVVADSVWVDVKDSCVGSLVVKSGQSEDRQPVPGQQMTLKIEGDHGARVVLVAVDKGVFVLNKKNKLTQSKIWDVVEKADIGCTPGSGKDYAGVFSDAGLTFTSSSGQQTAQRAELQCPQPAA
Sequence of Avaren (Actinomycete K97) (chain, as listed by the source): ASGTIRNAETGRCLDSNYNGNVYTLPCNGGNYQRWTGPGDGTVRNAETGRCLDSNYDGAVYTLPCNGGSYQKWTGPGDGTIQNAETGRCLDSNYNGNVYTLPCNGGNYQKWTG
Sequence of SRLC (Mus musculus), Q8VIF6 (Q8VIF6 other isoform, or with tags, fused parts or gaps): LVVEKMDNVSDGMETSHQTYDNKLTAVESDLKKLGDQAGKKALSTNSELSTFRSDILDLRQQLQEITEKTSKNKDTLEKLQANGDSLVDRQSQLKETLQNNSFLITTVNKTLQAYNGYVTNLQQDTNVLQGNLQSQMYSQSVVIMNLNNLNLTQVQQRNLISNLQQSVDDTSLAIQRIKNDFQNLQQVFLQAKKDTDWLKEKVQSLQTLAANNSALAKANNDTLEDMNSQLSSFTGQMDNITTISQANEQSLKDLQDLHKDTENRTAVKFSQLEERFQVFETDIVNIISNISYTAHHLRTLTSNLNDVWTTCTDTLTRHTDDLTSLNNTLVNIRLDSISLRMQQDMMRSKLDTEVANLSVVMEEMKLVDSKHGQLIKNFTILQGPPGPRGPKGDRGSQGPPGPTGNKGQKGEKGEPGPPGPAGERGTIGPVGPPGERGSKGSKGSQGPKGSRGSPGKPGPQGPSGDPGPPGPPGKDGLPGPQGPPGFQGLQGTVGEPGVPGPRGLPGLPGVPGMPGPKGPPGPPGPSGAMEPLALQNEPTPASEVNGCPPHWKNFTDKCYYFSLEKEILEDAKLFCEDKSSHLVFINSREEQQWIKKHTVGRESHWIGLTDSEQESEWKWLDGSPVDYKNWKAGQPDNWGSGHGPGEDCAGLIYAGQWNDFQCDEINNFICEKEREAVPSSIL
Sequence of 6RG (Lolium perenne), B9U140 (B9U140 entry or part of it): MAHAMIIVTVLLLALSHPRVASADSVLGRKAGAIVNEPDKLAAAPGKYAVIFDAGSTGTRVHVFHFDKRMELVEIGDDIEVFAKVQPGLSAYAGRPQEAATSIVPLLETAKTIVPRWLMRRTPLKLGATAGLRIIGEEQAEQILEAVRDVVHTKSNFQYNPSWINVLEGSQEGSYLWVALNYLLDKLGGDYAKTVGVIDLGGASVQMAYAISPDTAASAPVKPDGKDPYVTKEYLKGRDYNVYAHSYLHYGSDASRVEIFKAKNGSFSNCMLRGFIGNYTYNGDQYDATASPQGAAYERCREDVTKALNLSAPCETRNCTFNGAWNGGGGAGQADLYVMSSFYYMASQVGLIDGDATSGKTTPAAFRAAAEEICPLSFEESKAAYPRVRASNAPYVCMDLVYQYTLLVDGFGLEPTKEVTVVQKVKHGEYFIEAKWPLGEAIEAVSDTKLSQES
Sequence of CHT (Homo sapiens) (chain, as listed by the source): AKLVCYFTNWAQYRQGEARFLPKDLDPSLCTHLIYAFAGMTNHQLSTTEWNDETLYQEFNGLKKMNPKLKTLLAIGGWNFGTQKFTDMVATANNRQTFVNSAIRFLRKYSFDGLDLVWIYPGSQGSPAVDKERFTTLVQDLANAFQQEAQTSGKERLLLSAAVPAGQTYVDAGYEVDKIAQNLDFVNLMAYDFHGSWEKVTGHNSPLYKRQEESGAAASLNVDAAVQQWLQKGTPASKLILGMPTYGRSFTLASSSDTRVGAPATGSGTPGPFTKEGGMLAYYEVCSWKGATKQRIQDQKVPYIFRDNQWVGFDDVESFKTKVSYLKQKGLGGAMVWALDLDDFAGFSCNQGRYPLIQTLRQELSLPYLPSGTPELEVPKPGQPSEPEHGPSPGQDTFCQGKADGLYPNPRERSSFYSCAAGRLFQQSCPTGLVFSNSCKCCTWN
Sequence of CHI3L1 (Homo sapiens), P36222 (P36222 whole entry): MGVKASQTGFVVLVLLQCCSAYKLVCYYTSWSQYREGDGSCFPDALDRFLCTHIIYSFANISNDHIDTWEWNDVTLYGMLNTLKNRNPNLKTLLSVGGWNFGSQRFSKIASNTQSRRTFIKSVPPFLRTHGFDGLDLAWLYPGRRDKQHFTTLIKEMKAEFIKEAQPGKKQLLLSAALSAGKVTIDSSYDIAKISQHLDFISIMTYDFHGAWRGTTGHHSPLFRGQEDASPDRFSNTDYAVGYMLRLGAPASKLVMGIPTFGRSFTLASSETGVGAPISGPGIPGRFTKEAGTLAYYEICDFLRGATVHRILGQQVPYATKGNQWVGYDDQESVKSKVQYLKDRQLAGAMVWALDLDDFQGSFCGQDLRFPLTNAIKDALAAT
Sequence of Aggrecan (Rattus norvegicus), NP_071526 (chain, as listed by the source): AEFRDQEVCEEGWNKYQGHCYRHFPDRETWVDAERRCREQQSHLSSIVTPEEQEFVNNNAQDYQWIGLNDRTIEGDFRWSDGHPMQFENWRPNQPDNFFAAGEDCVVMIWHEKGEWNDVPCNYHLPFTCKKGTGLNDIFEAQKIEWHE
Sequence of Neurocan (Homo sapiens), O14594 (O14594 other isoform, or with tags, fused parts or gaps): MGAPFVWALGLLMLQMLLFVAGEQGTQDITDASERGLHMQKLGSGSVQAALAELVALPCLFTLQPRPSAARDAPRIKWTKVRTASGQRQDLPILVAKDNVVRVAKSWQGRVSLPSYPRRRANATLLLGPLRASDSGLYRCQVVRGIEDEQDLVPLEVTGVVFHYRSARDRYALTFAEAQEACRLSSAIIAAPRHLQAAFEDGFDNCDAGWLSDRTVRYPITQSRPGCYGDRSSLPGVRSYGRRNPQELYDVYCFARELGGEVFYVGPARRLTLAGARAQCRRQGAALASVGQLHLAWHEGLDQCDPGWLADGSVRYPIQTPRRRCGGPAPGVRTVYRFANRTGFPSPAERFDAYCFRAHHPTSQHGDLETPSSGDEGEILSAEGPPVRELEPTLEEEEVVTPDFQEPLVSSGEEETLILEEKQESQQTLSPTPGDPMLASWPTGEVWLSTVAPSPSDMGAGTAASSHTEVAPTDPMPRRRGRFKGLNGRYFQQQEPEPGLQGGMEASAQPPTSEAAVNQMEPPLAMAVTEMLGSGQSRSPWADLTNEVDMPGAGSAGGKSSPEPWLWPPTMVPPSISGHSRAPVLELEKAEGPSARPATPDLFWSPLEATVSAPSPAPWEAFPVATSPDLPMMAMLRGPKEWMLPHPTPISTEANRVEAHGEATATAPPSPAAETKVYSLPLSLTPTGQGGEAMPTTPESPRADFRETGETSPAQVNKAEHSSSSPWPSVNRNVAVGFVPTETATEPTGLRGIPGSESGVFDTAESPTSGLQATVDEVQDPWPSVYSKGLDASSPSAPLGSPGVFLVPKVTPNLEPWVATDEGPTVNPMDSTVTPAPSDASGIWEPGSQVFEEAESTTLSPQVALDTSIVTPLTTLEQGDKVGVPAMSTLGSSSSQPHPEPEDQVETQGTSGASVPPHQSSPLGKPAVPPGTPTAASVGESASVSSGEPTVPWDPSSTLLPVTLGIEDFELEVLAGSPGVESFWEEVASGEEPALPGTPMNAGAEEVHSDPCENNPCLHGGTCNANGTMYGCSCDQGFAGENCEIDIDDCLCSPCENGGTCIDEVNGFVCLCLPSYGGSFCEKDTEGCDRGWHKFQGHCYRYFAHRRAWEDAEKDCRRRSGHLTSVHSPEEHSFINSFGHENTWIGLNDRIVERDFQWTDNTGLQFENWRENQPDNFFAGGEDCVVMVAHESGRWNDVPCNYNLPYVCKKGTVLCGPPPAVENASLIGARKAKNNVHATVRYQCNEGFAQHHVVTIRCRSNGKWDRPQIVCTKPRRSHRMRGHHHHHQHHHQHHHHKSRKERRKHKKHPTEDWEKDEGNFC
Sequence of PILRb (Mus musculus), Q2YSF2 (Q2YSF2 entry or part of it): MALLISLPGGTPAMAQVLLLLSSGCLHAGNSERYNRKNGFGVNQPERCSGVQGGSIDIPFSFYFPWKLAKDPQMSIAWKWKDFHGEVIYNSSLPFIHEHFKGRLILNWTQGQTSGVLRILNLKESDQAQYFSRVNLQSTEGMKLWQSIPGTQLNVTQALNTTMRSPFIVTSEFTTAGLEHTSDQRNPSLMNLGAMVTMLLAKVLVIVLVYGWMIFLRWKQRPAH
Sequence of PILRa (Mus musculus), Q2YSF3 (Q2YSF3 entry or part of it): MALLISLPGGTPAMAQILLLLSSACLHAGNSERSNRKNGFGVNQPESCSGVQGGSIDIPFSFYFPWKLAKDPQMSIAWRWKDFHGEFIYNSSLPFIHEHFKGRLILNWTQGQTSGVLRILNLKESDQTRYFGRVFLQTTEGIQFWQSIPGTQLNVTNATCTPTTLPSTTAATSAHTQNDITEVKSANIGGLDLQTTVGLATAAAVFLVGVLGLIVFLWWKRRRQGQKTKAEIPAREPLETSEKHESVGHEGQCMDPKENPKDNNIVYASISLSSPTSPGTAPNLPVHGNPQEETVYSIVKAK

## Siglec-8 (Homo sapiens), Q9NYZ4
[1]
  glycan array binding signal (z-score): -0.003
[2]
  glycan array binding signal (z-score): -0.204
[3]
  glycan array binding signal (z-score): 0.131
[3]; mutation: R125K
  glycan array binding signal (z-score): -0.227
[4]
  glycan array binding signal (z-score): -0.07

## PILRa (Mus musculus), Q2YSF3
[5]
  glycan array binding signal (z-score): -0.059

## 6RG (Lolium perenne), B9U140
[2]
  glycan array binding signal (z-score): -0.266
[6]
  glycan array binding signal (z-score): -0.359

## CHT (Homo sapiens)
[7]
  glycan array binding signal (z-score): -0.189
[8]; mutation: D138V, E140I
  glycan array binding signal (z-score): -0.149

## Neurocan (Homo sapiens), O14594
[2]
  glycan array binding signal (z-score): -0.053
[3]
  glycan array binding signal (z-score): -0.722

## C3b (Homo sapiens), P01024
[9]
  glycan array binding signal (z-score): -0.561
[10]
  glycan array binding signal (z-score): 0.007
[11]
  glycan array binding signal (z-score): -0.764

## HARE (Homo sapiens), Q8WWQ8
[12]
  glycan array binding signal (z-score): 2.39

## SRLC (Mus musculus), Q8VIF6
[10]
  glycan array binding signal (z-score): -0.206
[13]
  glycan array binding signal (z-score): -0.241

## CHI3L1 (Homo sapiens), P36222
[9]
  glycan array binding signal (z-score): -0.144
[14]
  glycan array binding signal (z-score): 0.381

## Avaren (Actinomycete K97)
[10]
  glycan array binding signal (z-score): 2.52
[15]
  glycan array binding signal (z-score): 14.7
[16]
  glycan array binding signal (z-score): 1.26
[17]
  glycan array binding signal (z-score): 11.2
[2]
  glycan array binding signal (z-score): 3.5
[18]
  glycan array binding signal (z-score): 1.08
[19]
  glycan array binding signal (z-score): 13.4
[11]
  glycan array binding signal (z-score): 6.02
[20]
  glycan array binding signal (z-score): -0.014
[6]
  glycan array binding signal (z-score): -0.113
[8]
  glycan array binding signal (z-score): -0.106

## PILRb (Mus musculus), Q2YSF2
[14]
  glycan array binding signal (z-score): 0.391

## Aggrecan (Rattus norvegicus), NP_071526
[16]
  glycan array binding signal (z-score): 0.607
[20]
  glycan array binding signal (z-score): 1.14
